# Source: PubChem BioAssay (NCATS)
# Inconclusive results are not listed. Calls of active or inactive are those of the source. Calls come from the whole dose curve; as a rule, active = well fitted inhibition curve with a large enough effect; inconclusive = small, poorly fitted or top-dose-only effect; inactive = no such curve, though single readings can be large or run the other way. Starred links: 1 amine or outer side, 2 acyl side, 3 side chain; linkers in the order of their positions; H or OH if unused. Positions of bridges follow the written chain, without caps; N, C: chain ends. Non-standard residues stand in square brackets, D forms with d. Residues, ends and D or L forms follow the SMILES beside them. Chains are numbered I, II in the order given. Actinocin(9to1) = Cc1c2oc3c(C)ccc(C(=O)[*:1])c3nc-2c(C(=O)[*:2])c(N)c1=O; NMeV = CN[CH](C(=O)O)C(C)C; Sar = CNCC(=O)O
# Experiment: NS1 protein of Zika virus - qHTS assay to identify small molecule inhibitors in human HEK 293 cells (AID 1347053); note: nearly all actives have a fitted effect of over 55% in size;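 for activity change, negative = inhibition: plate controls were infected untreated cells for no effect and uninfected cells for full effect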
# Conditions: HEK293 ZIKV MR766 infection, NS1 TR-FRET, 24 h; series mostly up to 46.1 µM; activity change, negative = inhibition: at the top concentration
# Source text: National Center for Advancing Translational Sciences [NCATS]
# Johns Hopkins University School of Medicine
# The non-structural 1 (NS1) protein of zika virus is known to associate with the viral replication complex. This cell-based TR-FRET ZIKV NS-1 assay measures the increased NS-1 protein in human HEK 293 cells after a 24-hour Zika virus infection by a TR-FRET assay readout. A decrease in the Time-resolved fluorescence energy transfer (TR-FRET) signal in this assay by small molecule treatment indicates an inhibitory effect of the small molecule on the expression of Zika virus NS1 correlating with Zika virus replication.
# HEK 293 cells were cultured in EMEM (ATCC, Cat. # 30-2003) medium with 10% fetal bovine serum (GE healthcare Life Sciences, Cat. # SH30071.03), and 1% Pen/Strep (Gibco, Cat. # 15140-122). Cells were seeded in the assay plate and incubated at 37 C with 5% CO2 for 20 hours. Compounds were added to cells and incubated for one hour before addition of ZIKV MR766 strain solution to cells (MOI = 0.5). After an incubation at 37 C for 24 hours, the reagent mixture of TR-FRET ZIKV NS1 assay using two anti-ZIKV NS1 antibodies was added to assay plates. The TR-FRET signals in assay plates were measured using an Envision plate reader (PerkinElmer). Data were normalized by using the cell-containing wells without ZIKV as a negative control (0% NS-1) and wells containing ZIKV infected cells as a positive control (100% NS-1 level).
# Potency is the fitted concentration of half-maximal effect.
Compound,Potency,"activity change, negative = inhibition"
Cn1cc(-c2cnn3c(N)c(Br)c([C@H]4CCCNC4)nc23)cn1,0.833 µM (active),–
C[C@H](O)[C@@H]1C(=O)N2C(C(=O)O)=C(S[C@@H]3CN[C@H](CNS(N)(=O)=O)C3)[C@@H](C)[C@@H]12,–,0.154% (inactive)
O=C1c2c(O)cccc2[C@@H]([C@@H]2O[C@H](CO)[C@@H](O)[C@H](O)[C@H]2O)c2cc(CO)cc(O)c21,–,1.06% (inactive)
NC(=NCCCCCCN=C(N)N=C(N)Nc1ccc(Cl)cc1)N=C(N)Nc1ccc(Cl)cc1,–,-22.9% (inactive)
C[C@@]12C(=O)OC(=O)[C@@]1(C)C1CCC2O1,3.72 µM (active),–
CC(C)C[C@H](NC(=O)[C@@H](NC(=O)c1cccc(-c2ccccc2)n1)[C@@H](C)O)B(O)O,0.132 µM (active),–
COc1cccc2c1C(=O)c1c(O)c3c(c(O)c1C2=O)C[C@@](O)(C(=O)CO)C[C@@H]3O[C@H]1C[C@H](N)[C@@H](O)[C@H](C)O1,0.296 µM (active),–
CCCCCCCN(CC)CCCC(O)c1ccc(NS(C)(=O)=O)cc1 (stereo not given),–,-1.22% (inactive)
CC(C)(O)Cn1c(NC(=O)c2ccc(-c3cn[nH]c3)s2)nc2cc(CN3CCOCC3)ccc21,5.26 µM (active),–
O=c1ccn([C@@H]2O[C@H](CO)[C@H](O)[C@@H]2F)c(=O)[nH]1,–,2.17% (inactive)
NC1=N[C@H]2[C@H](CS[C@H]2CCCCC(=O)O)N1,–,2.47% [at 20.1 µM] (inactive)
CCS(=O)(=O)Nc1ccc2[nH]c(O)c(C(=Nc3ccc(CN4CCCCC4)cc3)c3ccccc3)c2c1,18.7 µM (active),–
Cc1ccc2nc(NCCN)c3ncc(C)n3c2c1,26.4 µM (active),–
FC(F)c1nc2ccccc2n1-c1nc(N2CCOCC2)nc(N2CCOCC2)n1,1.87 µM (active),–
Cn1cnc2c(F)c(Nc3ccc(Br)cc3F)c(C(=O)NOCCO)cc21,–,4.57% (inactive)
COC(=O)[C@@H]1[C@H]2C[C@@H]3c4[nH]c5ccccc5c4CCN3C[C@@H]2CC[C@@H]1O,–,13.3% (inactive)
CNC(=O)Nc1ccc(-c2nc(N3CC4CCC(C3)O4)c3cnn(C4CCC5(CC4)OCCO5)c3n2)cc1,16.6 µM (active),–
C=C1C(=CC=C2CCC[C@]3(C)[C@@H]([C@H](C)CCCC(C)(C)O)CC[C@@H]23)C[C@@H](O)C[C@@H]1O,–,13.9% (inactive)
C[N+]1(C)[C@@H]2C[C@@H](OC(=O)C(O)(c3cccs3)c3cccs3)C[C@H]1[C@@H]1O[C@@H]12,–,-2.64% (inactive)
COc1ccc(Nc2cc(-c3cnc(N)nc3)nc(N3CCOCC3)n2)cn1,16.6 µM (active),–

Compound,Potency,"activity change, negative = inhibition"
O=c1[nH]c(=O)n([C@H]2C[C@@H](O)[C@@H](CO)O2)cc1F,0.833 µM (active),–
CN(C)CCN1C(=O)c2cccc3cc(N)cc(c23)C1=O,–,31.1% (inactive)
CC(C)c1cc(C(C)C)c(CC(=O)NS(=O)(=O)Oc2c(C(C)C)cccc2C(C)C)c(C(C)C)c1,–,4.64% (inactive)
c1ccc2c(Oc3nc(Nc4ccc(N5CCOCC5)cc4)c4ncn(C5CCCCC5)c4n3)cccc2c1,–,-27.1% (inactive)
O=C1CSC(=O)N1C(CCc1ccncc1)COc1ccc(-c2cccc([N+](=O)[O-])c2)cc1 (stereo not given),–,-4.9% (inactive)
Cc1coc2c1C(=O)C(=O)c1c-2ccc2c(C)cccc12,–,9.6% (inactive)
CN1[C@H]2CC(OC(=O)[C@@H](CO)c3ccccc3)C[C@H]1[C@H]1O[C@H]12 (stereo not given in full),–,-8.35% [at 20.1 µM] (inactive)
O=C(C=CC#Cc1cccc(NS(=O)(=O)c2ccccc2)c1)NO,13.2 µM (active),–
N#CC(=C(O)c1ccc(Cl)cc1Cl)c1nc2cc(Cl)ccc2c(=O)[nH]1,–,3.18% (inactive)
N#CNC(=NCCCCCCOc1ccc(Cl)cc1)Nc1ccncc1,–,1.91% (inactive)
CC(=O)O[C@H]1C[C@@H]2CC[C@H]3[C@H]4C[C@H]([N+]5(C)CCCCC5)[C@@H](OC(C)=O)[C@@]4(C)CC[C@@H]3[C@@]2(C)C[C@H]1N1CCCCC1,–,15.3% (inactive)
CC(C)[C@H](CO)Nc1nc(Nc2cccc(Cl)c2)c2ncn(C(C)C)c2n1,23.5 µM (active),–
COc1cc(C)c(C=CC(C)=CC=CC(C)=CC(=O)O)c(C)c1C,–,13.5% (inactive)
N#Cc1cc(NC(=O)Nc2nnc(-c3ccncc3)s2)ccc1-c1cn[nH]c1,–,6.16% (inactive)
Nc1nc2c(c(=O)[nH]1)N(C=O)[C@H](CNc1ccc(C(=O)N[C@@H](CCC(=O)O)C(=O)O)cc1)CN2,–,4.89% (inactive)
COc1cc(C[C@@H](CO)[C@H](CO)Cc2ccc(O)c(OC)c2)ccc1O,–,-3.97% (inactive)
C[C@H]1O[C@H](O[C@H]2[C@H](O)[C@@H](O)[C@@H](O[C@H]3[C@H](O)[C@@H](O)C(O)O[C@H]3CO)O[C@H]2CO)[C@H](O)[C@@H](O)[C@H]1N[C@H]1C=C(CO)[C@@H](O)[C@H](O)[C@@H]1O (stereo not given in full),–,-1.09% (inactive)
NC(=O)c1cccc(-c2cccc(OC(=O)NC3CCCCC3)c2)c1,–,0.66% (inactive)
CCOC(=O)C1=C(C)NC(=S)NC1c1cccc(O)c1 (stereo not given),0.332 µM (active),–
"Cc1c2oc3c(C)ccc(C(=O)NC4C(=O)NC(C(C)C)C(=O)N5CCCC5C(=O)N(C)CC(=O)N(C)C(C(C)C)C(=O)OC4C)c3nc-2c(C(=O)NC2C(=O)NC(C(C)C)C(=O)N3CCCC3C(=O)N(C)CC(=O)N(C)C(C(C)C)C(=O)OC2C)c(N)c1=O (stereo not given) (I: TVP[Sar][NMeV] / II: TVP[Sar][NMeV]; ester I:1-I:C, II:1-II:C; linker I:N-II:N via Actinocin(9to1); configuration not given here)",7.43 µM (active),–
